High-throughput results: PubChem BioAssay, National Center for Advancing Translational Sciences (NCATS)
The full list was thinned out, with hits kept by preference.
HT1080NT lethal: qHTS for induction of synthetic lethality in tumor cells producing 2HG: qHTS for the HT-1080-NT fibrosarcoma cell line | HT-1080-NT fibrosarcoma viability, CellTiter-Glo ATP luminescence, 48 h | Potency, µM (top dose mostly 46.1 µM), without a hit: top-dose activity, negative = less viability, most hits filed as cytotoxic | 1.6% of 360,000 active | AID 686970, 2013;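 further: NT is the 2HG producing partner of a matched IDH1 knockdown line; potency means the concentration at half of the fitted maximal effect; 0% = DMSO-treated cells and -100% = media-only wells without cells; nearly all actives have a fitted effect of over 55% in size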
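Toxicity toward the 2HG-producing NT line was scored as %Activity, normalised to DMSO and no-cell wells, from CellTiter-Glo luminescence after 48 hours' treatment.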
IL-1B inflam inh: qHTS for Inhibitors of Inflammasome Signaling: IL-1-beta AlphaLISA Primary Screen; THP-1 LPS/ATP IL-1B secretion, AlphaLISA, 16 h; stronger effect = lower value; activity change, % at 57.5 µM; 4.7% of 360,000 active; AID 743279, 2014; in the data active means activity change below about -50%; inconclusive means mostly about -30% to -49%
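Secreted IL-1B measured by AlphaLISA bead assay after 16 h compound exposure of THP-1 cells; compounds (final up to 57.5 uM) added 1 h before LPS (250 ng/mL) and ATP (1.25 mM) stimulation; lower signal means less secretion.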
TDP1 cell noCPT: qHTS for Inhibitors of human tyrosyl-DNA phosphodiesterase 1 (TDP1): qHTS in cells in absence of CPT; 15% of 420,000 active; DT40 Tdp1-/- hTDP1 cells, no CPT, ATP luminescence, 48 h; Potency, µM (doses to about 46.2 µM), without a hit: at the top dose activity change, negative = growth inhibition, most hits filed as inhibitors; further: potency means the concentration at half of the fitted maximal effect; nearly all actives have a fitted effect of over 55% in size
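No-CPT arm: Tdp1-/-;hTDP1 DT40 cells (400/well) plus compounds, incubated ≥48 hr at 37 °C. Readout CellTiter-Glo luminescence.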
HT1080 IDH1KD tx: qHTS for induction of synthetic lethality in tumor cells producing 2HG: qHTS for the HT-1080-IDH1KD cell line | HT-1080 IDH1 knockdown viability, ATP luminescence, 48 h | Potency, µM (titrated, usually from 46.1 µM), for the others: at the highest dose activity, negative = toxicity, actives largely listed as cytotoxic | 2% of 360,000 active | AID 686971, 2013;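 further: potency means the concentration at half of the fitted maximal effect; 0% = DMSO wells and -100% = cell-free medium wells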
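Knockdown cells (IDH1KD HT-1080) received compounds 2 h after plating at 750 cells/well and were kept 48 h at 37 °C in 5% FBS RPMI. A CellTiter-Glo luminescence read gave % activity for curve fitting.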
DT40 TDP1 CPT: qHTS for Inhibitors of human tyrosyl-DNA phosphodiesterase 1 (TDP1): qHTS in cells in presence of CPT. chicken DT40 Tdp1-/-;hTDP1 cells + 20 nM CPT, ATP luminescence, 48 h. AID 686979, 2013. Potency, µM (titrated, usually from 46.2 µM), for inactives: at the highest dose activity change, negative = growth inhibition, actives largely listed as inhibitors. 12% of 420,000 active; further: potency means the concentration at half of the fitted maximal effect; nearly all actives have a fitted effect of over 55% in size
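Chicken DT40 Tdp1-/- cells stably complemented with human TDP1 were seeded at 400 cells/well in medium containing 20 nM camptothecin, exposed to pin-transferred compounds, and grown at 37 °C for at least 48 hr. Viability was read as ATP luminescence.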
ALOX12 inh: Primary qHTS assay for inhibitors of human arachidonate 12S-lipoxygenase (ALOX12): Round 2; 1.1% of 580,000 active; purified 12hLO, xylenol orange hydroperoxide absorbance; Potency, µM (doses to about 108 µM), for the others: at the highest dose activity change, negative = inhibition, most hits filed as inhibitors; Polyunsaturated fatty acid lipoxygenase ALOX12 (Homo sapiens), P18054; AID 1671190, 2021; further: potency means the concentration at half of the fitted maximal effect
Target sequence (P18054 whole entry, looked up): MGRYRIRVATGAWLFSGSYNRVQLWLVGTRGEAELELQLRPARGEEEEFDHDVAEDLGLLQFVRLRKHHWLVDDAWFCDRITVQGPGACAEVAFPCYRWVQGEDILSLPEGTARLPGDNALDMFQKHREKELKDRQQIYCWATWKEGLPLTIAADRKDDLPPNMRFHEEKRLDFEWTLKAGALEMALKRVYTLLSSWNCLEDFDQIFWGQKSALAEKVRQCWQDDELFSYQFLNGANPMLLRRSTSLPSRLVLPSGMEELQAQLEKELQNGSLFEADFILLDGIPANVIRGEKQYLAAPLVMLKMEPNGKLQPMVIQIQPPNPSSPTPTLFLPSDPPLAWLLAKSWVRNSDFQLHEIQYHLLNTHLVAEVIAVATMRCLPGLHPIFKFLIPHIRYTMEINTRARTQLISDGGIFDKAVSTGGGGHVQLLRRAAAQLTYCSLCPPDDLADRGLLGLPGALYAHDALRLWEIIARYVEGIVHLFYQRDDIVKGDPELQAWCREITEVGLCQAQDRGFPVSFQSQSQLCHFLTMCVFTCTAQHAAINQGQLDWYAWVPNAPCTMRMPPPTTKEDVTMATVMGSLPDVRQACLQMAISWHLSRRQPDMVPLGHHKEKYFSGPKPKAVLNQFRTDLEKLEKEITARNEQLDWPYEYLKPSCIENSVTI
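Purified human 12hLO (150 nM final) in 25 mM Hepes, 0.01% Triton X-100, pH 7.0 was preincubated 15 min at room temperature with compound. Then 40 uM arachidonic acid was added, 30 min. Hydroperoxide was read by Fe-XO absorbance ratio 573/405 nm.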
Numbers without * were called inactive; u = inconclusive; x = no result given; ! = not confirmed by another sample; [ ] = dose if it differs, or a comment. Unless noted, the call rests on the fitted dose curve; in most records, active means well fitted curve in the direction sought with a large enough effect; inconclusive means small, poorly fitted or top-dose-only effect, or another doubt; inactive means no such curve, though single readings can be large; an effect the other way counts as inactive or inconclusive. Unless noted, on the % scale 0 is the no-effect control and ±100 the full control effect.

SMILES	HT1080NT lethal	IL-1B inflam inh	TDP1 cell noCPT	HT1080 IDH1KD tx	DT40 TDP1 CPT	ALOX12 inh
C/C=C/c1ccc(OCCCCN2CC(C)CC(C)C2)c(OC)c1 (centres undefined)	23µM*	-70*	u	21µM*	u	u
CC1=C2C(=O)CC(c3ccc(Cl)cc3)CC2=Nc2ccccc2N1 (centres undefined)	x	x	x	x	x	-20%
CS(=O)(=O)N(CC(=O)N/N=C/c1cc([N+](=O)[O-])ccc1Cl)c1ccccc1	-1%	-6	18µM*	2%	u	0%
COC(=O)c1ccccc1-c1ccc(C=O)o1	12%	9	-5%	12%	-17%	0%
O=C(CCCC(=O)N1CCc2ccccc21)N1CCc2ccccc21	14%	6	-11%	9%	-4%	-5%
CCOC(=O)/C(C#N)=C1\C(=O)N(Cc2ccccc2)c2ccccc21	-8%	-5	9.2µM*	-2%	9.2µM*	u
CCN(CC)c1ccc(CNc2ccc3c(c2)ncn3CC)cc1	0%	-96*	-26%	0%	u	247%
C[S+](=O)([O-])CCn1ncc2cc(OCc3cccc(-c4cccc(O)c4)c3)ccc21	x	x	x	x	x	-13%[176 µM]
O=C(Nc1ccncc1)OCc1ccccc1	-14%	-16	21µM*	-6%	u	0%
Cn1c(=O)c2c(-c3ccc(F)cc3)n(CC(N)=O)cc2n(C)c1=O	x	x	x	x	x	-24%
CC1(c2ccccc2)CCCN(C(=O)c2ccnc(-n3cnnc3)c2)C1 (centres undefined)	x	x	x	x	x	-9%
O=C(COCc1cc(-c2cccs2)on1)N1CCN(c2cccc(Cl)c2)CC1	x	x	12µM*	x	23µM*	u
O=C(NCc1ccccc1Cl)c1cnc(N2CCCCC2)c2ccccc12	x	x	u	x	18µM*	u
O[C@H]1C[C@H](c2ccccc2)N(Cc2cccs2)C[C@@H]1n1cc(-c2ccc(F)cc2)nn1	23µM*	-79*	23µM*	18µM*	23µM*	35µM*
CC1=C(c2ccccc2)C(=S)NC(C)(C)C1	-10%	30	-10%	33µM*	-13%	u
CCOC(=O)c1c(NC(=O)CN2CCN(C)CC2)sc(C(=O)Nc2ccccc2)c1C	u	-162*	u	23µM*	u	-3%
Cc1ccc(-c2ncc(C(=O)NCCN(C)C3CCCCC3)c(-c3ccncc3)n2)cc1	x	x	x	x	x	-1%
Cc1ccccc1CN1C2=NCCN2c2ccccc21	-9%	-5	u	10%	u	u
CN(C)CCNC(=O)CCCn1c(=O)c2cccn2c2ccccc21	x	x	-3%	x	15%	0%
CCCN1CCC(NC(=O)c2cccs2)CC1	x	x	x	x	x	9%
